Measurements: PubChem BioAssay
Potency and affinity values are given separately. Inconclusive results are not listed. A call without a number means that no potency is given here. Activity calls are given as the source filed them.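 How the source made its calls: active means falling signal with fitted half-maximal potency no higher than twice the top valid tested dose; inconclusive means poor fit quality, or flat fit spanning -70% to -30%; inactive means potency over limit, rising signal, or flat fit inside 30%.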

Assay: fungal growth arrest, C. neoformans – Alamar Blue, cherry-picks, dose response (AID 686998)
Conditions: Cryptococcus neoformans growth, 24 h; series mostly up to 35 µM

Structure (SMILES)	outcome
Cc1ccc(NC(=O)[C@H](C)NC(=O)C2CCN(C(=O)[C@@H](N)C(C)C)CC2)cc1	inactive
Cc1ccc(C)c(NC(=O)C2(C)CCCN2C(=O)C(C)C)c1 (configuration not stated)	inactive
Cc1noc(C)c1NC(=O)N(C)C[C@@H]1Oc2ccc(NC(=O)NC(C)C)cc2CC(=O)N([C@H](C)CO)C[C@H]1C	inactive
COc1ccc(CN(C)C[C@@H]2Oc3ccc(NC(=O)Nc4ccc(F)cc4)cc3CC(=O)N([C@H](C)CO)C[C@H]2C)cc1	inactive
CC(C)CC#Cc1cnc2c(c1)C(=O)N([C@H](C)CO)C[C@@H](C)[C@@H](CN(C)C(=O)c1ccc3c(c1)OCO3)O2	inactive
CN1C(=O)c2cc(NS(C)(=O)=O)ccc2OC[C@@H]2O[C@@H](CC(=O)O)CC[C@H]21	inactive
C[C@@H]1CN([C@H](C)CO)C(=O)CCCn2cc(nn2)CO[C@@H]1CN(C)C(=O)CCCN(C)C	inactive
